PI5P4K alpha inh – qHTS for Inhibitors of phosphatidylinositol 5-phosphate 4-kinase (PI5P4K); 330,000 compounds, 1.2% hits; PI5P4Kalpha enzyme, ADP-Glo luminescence, 60 min; active compounds read low; max response, %; Phosphatidylinositol 5-phosphate 4-kinase type-2 alpha (Homo sapiens), P48426; active means max response of -50% or lower; inconclusive means between -30% and -50%; inactive means -30% or higher; further: value at the top dose of about 77 µM; on the % scale 0 is the no-effect control and ±100 the full control effect
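Controls without substrate or without enzyme flank wells where PI5P4Kalpha converts substrate using 5 microM ATP (final). Incubation lasts 60 minutes at room temperature; ADP formed is read by ADP-Glo luminescence.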
Pol eta inh-1 – qHTS for Inhibitors of Polymerase Eta. DNA polymerase eta (Homo sapiens), Q9Y253. recombinant Pol eta, fluorescent DNA replication assay. Potency, µM (highest dose often 114 µM), without a hit: at the top dose activity change, negative = inhibition, most hits filed as inhibitors. 390,000 compounds, 1.2% hits; further: potency means the concentration at half of the fitted maximal effect; on the % scale 0 is the no-effect control and ±100 the full control effect
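Fluorescent replication assay: 50 nM final substrate added after a 15 min room-temperature compound preincubation with 10 nM enzyme. Signal taken at 0 min and again at 10 min.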
POLB inh – qHTS Assay for Inhibitors of DNA Polymerase Beta; P06746; Pol beta primer extension/strand displacement, fluorescence kinetic; Potency, µM (series often up to 114 µM), for inactives: top-dose activity change, negative = inhibition, hits mostly inhibitors; 340,000 compounds, 1.3% hits; further: potency means the concentration at half of the fitted maximal effect; on the % scale 0 is the no-effect control and ±100 the full control effect
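Human Pol beta at 10 nM; strand-displacement substrate 50 nM final. Compound exposure 15 min at room temperature before start, reaction 10 min at room temperature.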
Pol iota inh – qHTS for Inhibitors of Polymerase Iota; Pol iota fluorescent replication assay, 10 min; DNA polymerase iota (Homo sapiens), Q9UNA4; Potency, µM (doses to about 115 µM), for inactives: at the top dose activity, negative = inhibition, most hits filed as inhibitors; 390,000 compounds, 1% hits; AID 588590, 2011; further: potency means the concentration at half of the fitted maximal effect
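Pol iota at 10 nM preincubated 15 min with compounds at room temperature; reaction started with fluorescent substrate, 50 nM final. Fluorescence read kinetically at 0 and 10 min; buffer-only wells as negative control.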
WRN helicase inh-1 – qHTS for Inhibitors of WRN Helicase; Bifunctional 3'-5' exonuclease/ATP-dependent helicase WRN (Homo sapiens), Q14191; WRN helicase unwinding, fluorescent forked duplex, kinetic; Potency, µM (titrated, usually from 114 µM), without a hit: top-dose activity change, negative = inhibition, hits mostly inhibitors; 360,000 compounds, 0.46% hits; AID 651768, 2012; further: potency means the concentration at half of the fitted maximal effect; on the % scale 0 is the no-effect control and ±100 the full control effect; nearly all actives have a fitted effect of over 55% in size
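Enzyme (20 nM final) and test compound sit together 15 min at room temperature before substrate addition. Substrate is a single-forked duplex oligonucleotide (100 nM) labelled with fluorophore and quencher, with 2 mM ATP; helicase unwinding raises red fluorescence, read kinetically.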
Pol kappa inh-1 – qHTS for Inhibitors of Polymerase Kappa; purified Pol kappa, fluorescent DNA synthesis assay, 10 min; Potency, µM (top dose mostly 107 µM), inactives show top-dose activity, negative = inhibition, most hits filed as inhibitors; 400,000 compounds, 0.53% hits; further: potency means the concentration at half of the fitted maximal effect; on the % scale 0 is the no-effect control and ±100 the full control effect
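50 nM final substrate added after 15 min RT preincubation of 10 nM Pol kappa with compound; fluorescence read at 0 and 10 min.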
TbPGK inh – qHTS for inhibitors of Phosphogylcerate Kinase: Hit Validation Screen; shares compounds with Pol kappa inh-1; TbPGK coupled GAPDH assay, Kinase-Glo luminescence; Potency, µM (titrated, usually from 57.5 µM), for inactives: top-dose activity change, negative = inhibition, actives largely listed as inhibitors; 500 compounds, 79% hits; AID 686980, 2013; further: potency means the concentration at half of the fitted maximal effect; on the % scale 0 is the no-effect control and ±100 the full control effect; nearly all actives have a fitted effect of over 65% in size
Target sequence (P07378 whole entry, looked up): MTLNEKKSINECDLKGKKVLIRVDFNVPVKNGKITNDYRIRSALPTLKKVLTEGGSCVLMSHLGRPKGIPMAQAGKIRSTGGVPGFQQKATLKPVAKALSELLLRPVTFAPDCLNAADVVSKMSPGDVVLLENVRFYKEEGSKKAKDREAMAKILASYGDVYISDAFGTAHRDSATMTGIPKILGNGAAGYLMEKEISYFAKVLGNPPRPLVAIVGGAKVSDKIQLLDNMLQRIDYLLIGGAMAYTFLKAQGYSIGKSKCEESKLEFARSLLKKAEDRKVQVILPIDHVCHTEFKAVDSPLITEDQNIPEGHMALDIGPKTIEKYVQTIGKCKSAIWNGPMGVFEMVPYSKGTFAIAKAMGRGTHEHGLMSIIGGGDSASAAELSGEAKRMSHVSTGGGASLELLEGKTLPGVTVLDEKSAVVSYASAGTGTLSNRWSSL
Pol iota confirm – qHTS for Inhibitors of Polymerase Iota: Confirmatory Assay for Cherry-picked Compounds; shares compounds with Pol kappa inh-1; 1,500 compounds, 77% hits; Potency, µM, actives largely listed as inhibitors; AID 720496, 2013; Pol iota primer extension, TAMRA/BHQ fluorescence; further: potency means the concentration at half of the fitted maximal effect
Pol kappa inh-2 – qHTS for Inhibitors of Polymerase Kappa: Confirmatory Assay for Cherry-picked Compounds | shares compounds with Pol eta inh-1 | 920 compounds, 76% hits | Potency, µM, usual class: inhibitors | AID 720501, 2013 | purified Pol-kappa, fluorescent strand-displacement substrate; further: potency means the concentration at half of the fitted maximal effect
Pol eta inh-2 – qHTS for Inhibitors of Polymerase Eta: Confirmatory Assay for Cherry-picked Compounds; shares compounds with Pol eta inh-1; Pol eta primer extension, TAMRA/BHQ fluorescence, 10 min; Potency, µM, usual class: inhibitors; 2,600 compounds, 64% hits; AID 720502, 2013; further: potency means the concentration at half of the fitted maximal effect
WRN helicase inh-2 – qHTS for Inhibitors of WRN Helicase: Confirmatory Assay for Cherry-picked Compounds; shares compounds with WRN helicase inh-1; Potency, µM (top dose mostly 57.1 µM), for the others: top-dose activity, negative = inhibition, usual class: inhibitors; 610 compounds, 63% hits; WRN helicase DNA unwinding, fluorescence kinetic; further: potency means the concentration at half of the fitted maximal effect; nearly all actives have a fitted effect of over 65% in size
TO displacement – qHTS for Inhibitors of WRN Helicase: Thiazole Orange DNA Binding Counterscreen. thiazole orange DNA binding displacement, fluorescence. shares compounds with WRN helicase inh-1. AID 720499, 2013. Potency, µM (top dose mostly 57.1 µM), for inactives: at the highest dose activity change, negative = inhibition, usual class: inhibitors. 610 compounds, 10% hits;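 further: drop in dye fluorescence marks compound binding to DNA; potency means the concentration at half of the fitted maximal effect; on the % scale 0 is the no-effect control and ±100 the full control effect; nearly all actives have a fitted effect of over 60% in size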
BLM counter – qHTS for Inhibitors of WRN Helicase: BLM Helicase Counterscreen for WRN Inhibitors. shares compounds with WRN helicase inh-1. Recombinant BLM helicase DNA unwinding, red fluorescence. Potency, µM (highest dose often 57.1 µM), without a hit: top-dose activity change, negative = inhibition, usual class: inhibitors. 610 compounds, 60% hits; further: potency means the concentration at half of the fitted maximal effect; nearly all actives have a fitted effect of over 60% in size
Starred values were filed as active, the others as inactive; ? = inconclusive; nt = not tested or not shown; [ ] = dose if it differs, or a comment. A selection: hits, their analogues and other compounds. The true share with any hit is near 2.8%. Unless noted, the call rests on the fitted dose curve; in most records, active means well fitted curve in the direction sought with a large enough effect; inconclusive means small, poorly fitted or top-dose-only effect, or another doubt; inactive means no such curve, though single readings can be large; an effect the other way counts as inactive or inconclusive.

SMILES | PI5P4K alpha inh | Pol eta inh-1 | POLB inh | Pol iota inh | WRN helicase inh-1 | Pol kappa inh-1 | Pol iota confirm | Pol eta inh-2 | WRN helicase inh-2 | TO displacement | BLM counter | others
COCCC(=O)NNS(=O)(=O)c1ccc(Cl)cc1 | -4 | -1% | 15% | 18% | -33%[57.1 µM] | -1% | nt | nt | nt | nt | nt
O=C(NCc1cccs1)c1ccc2c(=O)n3nc(Nc4ccccc4)sc3nc2c1 | nt | ? | ? | -11% | nt | -5%[60.1 µM] | ? | nt | 19µM* | 158% | 3.4µM*
O=C(O)c1cccc(-n2cccc2/C=C2/SC(=O)N(CC(=O)N3CCCC3)C2=O)c1 | -14 | 5µM* | 10µM* | 7.9µM* | 56µM* | ? | 30* | 24* | nt | nt | nt | Pol kappa inh-2=9.5*
CCCCCCCCCC[n+]1cccc2cc(Br)ccc21 | nt | nt | nt | -6% | nt | -36% | nt | nt | nt | nt | nt
O=C(N/N=C/c1ccc(F)cc1)c1cc(-c2ccco2)nc2ccccc12 | -111* | 1.6µM* | 3.5µM* | 7.9µM* | 40µM* | 14µM* | 7.5* | 21* | nt | nt | nt | TbPGK inh=8.2µM*;Pol kappa inh-2=11*
CCCCNC(=O)C1(C)CCN1C(=O)c1cc(-c2cccs2)oc1C (stereo not drawn) | -15 | nt | nt | nt | 5% | nt | nt | nt | nt | nt | nt
CCCC(=O)NC1=C(Cl)C(=O)c2ccccc2C1=O | -58* | ? | nt | 6.3µM* | 25µM* | -6% | 67* | nt | -17% | 4.8µM* | 24µM*
O=C(O)c1ccccc1NS(=O)(=O)c1ccc2c3c(cccc13)C(=O)N2 | nt | 3% | 0% | ? | -29% | -9% | nt | nt | nt | nt | nt
O=C1c2cc(O)c(O)cc2OC(c2ccc(O)c(O)c2)C1O (stereo not drawn) | ? | 14µM* | nt | 3.2µM* | ? | 8.9µM* | 38* | 27* | 14µM* | -14% | ? | Pol kappa inh-2=19*
CC(=O)Nc1nonc1NC(C)=O | 0 | -12% | -6% | -2% | 6% | -6% | nt | nt | nt | nt | nt
O=C(O)c1ccc(-n2cccc2/C=C2\SC(=O)N(Cc3ccc(Cl)cc3)C2=O)cc1 | nt | nt | nt | nt | nt | nt | 42* | 15* | 9.6µM* | -28% | 8.6µM*
O=C1NN(c2ccccc2)C(=O)/C1=C/c1ccc(Sc2cccc3ccccc23)o1 | ? | 28µM* | 20µM* | 11µM* | ? | ? | 75* | 30* | nt | nt | nt
CCOC(=O)C1=C(C)N(CCO)C(=O)NC1c1ccccc1 (stereo not drawn) | nt | -1% | 25% | ? | -3% | -12% | nt | nt | nt | nt | nt
O=C(O)c1ccc(-n2cccc2/C=C2\SC(=O)N(Cc3cccc(Cl)c3)C2=O)cc1 | nt | nt | nt | nt | nt | nt | ? | 30* | 19µM* | -18% | 14µM*
O=C(N/N=C/c1cn(Cc2cccc(F)c2)c2ccccc12)c1cc(O)cc(O)c1 | -104* | 1.6µM* | 1.4µM* | ? | 20µM* | 7.1µM* | 8.4* | 8.5* | 5.4µM* | 24µM* | 2.2µM* | TbPGK inh=2.1µM*
S=c1[nH]nc(-c2ccco2)n1-c1ccc(Br)cc1 | -10 | -10% | nt | -8%[58.9 µM] | ? | -11% | nt | nt | nt | nt | nt
Cc1ccc(CS(=O)(=O)c2ncc(Cl)c(C(=O)Nc3nc4ccc(C)cc4s3)n2)cc1 | nt | -6% | 27% | ? | nt | 7% | nt | nt | nt | nt | nt
COC(=O)\C(C(C)=O)=C(/C=C/C=C/C=C/N(C)C)N(C)C | 1 | 2.8µM* | 10µM* | 4µM* | 21µM* | 22µM* | 15* | 6* | nt | nt | nt | TbPGK inh=4.1µM*;Pol kappa inh-2=5.3*
O=C(O)c1cccc(-c2ccc(/C=c3/sc4nc5ccccc5n4c3=O)o2)c1 | ? | 3.2µM* | 4µM* | ? | 40µM* | 22µM* | 3.8* | 5.4* | 4.8µM* | ? | 1.9µM*
O=C(O)c1cccc2cccc(-c3c4ccc(=O)c(O)c-4oc4c(O)c(O)ccc34)c12 | -95* | -98% | nt | 0.71µM* | 3.5µM* | 1.1µM* | 0.67* | 0.95* | 1.5µM* | 4.3µM* | 0.38µM* | TbPGK inh=0.33µM*
CCOc1ccc(CCNC(=O)CCCn2nc(C)c3sc4ccccc4c3c2=O)cc1OCC | nt | -6% | 7% | ? | nt | -17% | nt | nt | nt | nt | nt
